# According to PubChem BioAssay AID435005 (Broad Institute, 2010):
# Values joined by “and” are separate entries in the source; they are usually repeats but may differ in a detail not shown here. Equal entries are not always repeated. The whole screen tested about 300,000 compounds, of which about 2,400 (0.8%) were called active.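 Rule for the calls: active = Every replicate reaches about 75%, or at least half do and their mean reaches it too (limit read from the data); inconclusive = At least half of replicates reach the limit but their mean does not; inactive = Under half of replicates reach the limit.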 The list comes from a sample in which actives are over-represented; it also holds similar structures and randomly drawn compounds. Some structures have more than one record in an assay (separate samples or runs), and their calls can disagree.
# Assay: INS-1E beta cell survival under cytokines – luminescence, primary screen (AID 435005);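 note: 0% = cytokine-treated negative control wells and 100% = positive control rescue; higher means more ATP so stronger rescue from cytokine killing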
# Conditions: INS-1E cytokine-induced death, ATP luminescence, 48 h; stronger effect = higher value; percent of positive-control rescue, neutral wells zero; concentration not given here
row,Compound,protection from apoptosis
1,Cc1nc2ccccc2nc1N/N=C/c1ccc(O)cc1O,86.1% (active)
2,Cc1ccc(C(=O)Nc2ccn(C)n2)cc1,-7% (inactive)
3,CN(CC(=O)Nc1ccc(Cl)cc1)CC(=O)Nc1cccc2ccccc12,0.976% (inactive)
4,CCN(CC)c1ccc(/C=N/NC(=O)c2cnccn2)c(O)c1,101% (active)
5,CN(CC(=O)Nc1ccc(OC(F)F)cc1)S(=O)(=O)/C=C/c1ccccc1,-0.758% (inactive)
6,O=C(Nc1cc(S(=O)(=O)N2CCCCC2)ccc1Cl)C1COc2ccccc2O1 (configuration not stated),3.53% (inactive)
7,O=C(N/N=C/c1ccccc1O)/C(=C/c1ccccc1)CCO,85.8% (active)
8,Cc1ccc(C(=O)C[n+]2cc(-c3ccccc3)n3c2CCCCC3)cc1,80.4% (active) and 69.5% (inactive)
9,c1ccc2c(CCN3CCNC[C@H]3Cc3cccc4ccccc34)cccc2c1,1.24% (inactive)
10,Oc1ccc(/C=N/Nc2nc(-c3ccccc3F)nc3ccccc23)c(O)c1,91.3% (active)
11,Cn1c(=O)[nH]c(=O)c2c1nc(N1CCN(CCO)CC1)n2CCSc1nc2ccccc2s1,2.68% (inactive)
12,Oc1c(CN2CCCC2)cc(COCc2ccccc2)c2cccnc12,73% (inactive)
13,COc1ccc(C(=O)O)cc1S(=O)(=O)NC1CCN(Cc2ccccc2)CC1,-4.08% (inactive)
14,C/C(=N\NC(=O)Cc1ccc(F)cc1)c1ccc(F)cc1,-1.1% (inactive)
15,CCOC(=O)c1ccc(-c2ccc(C(=O)Nc3cccnc3)o2)cc1,3.72% (inactive)
16,CC(OC(=O)c1ccc([N+](=O)[O-])cc1)C(=O)NCC1CCCCC1 (configuration not stated),-1.81% (inactive)
17,CN(C)CCNC(=O)c1[nH]nc2c1CCc1ccccc1-2,-8.17% (inactive)
18,CC(=O)c1ccc(NC(=O)CSc2nc3ccccc3c(=O)n2CCCN2CCOCC2)cc1,-12.1% (inactive)
19,CCOc1ccc2nc(NC(=O)c3cc([N+](=O)[O-])ccc3N3CCOCC3)sc2c1,32.1% (inactive)
20,CC(C)c1ccc(NC(=O)COC(=O)c2ccc(CN3CCCC3=O)cc2)cc1,3.42% (inactive)
21,CCOC(=O)c1ccc(NC(=O)Cn2nnc(-c3ccc(C)cc3)n2)cc1,3.31% (inactive)
22,CCOc1ccc(NS(=O)(=O)c2ccc(Cl)c(C(=O)N(C)Cc3cccnc3)c2)cc1,5.11% (inactive)

row,Compound,protection from apoptosis
1,CN(c1ccccc1)S(=O)(=O)c1ccc(C(=O)N2CCN(c3ccccc3Cl)CC2)cc1,3.55% (inactive)
2,Oc1c(CN2CCN(c3ccc(F)cc3)CC2)cc(Cl)c2cccnc12,111% (active)
3,COc1ccc(CCNC(=O)COC(=O)C2CC2C)cc1 (configuration not stated),0.884% (inactive)
4,CNS(=O)(=O)c1ccc(C(=O)NCC(=O)NCCc2ccc3c(c2)OCCO3)cc1,-2.22% (inactive)
5,CC(C)CC1NC(=O)c2cc(Cl)ccc2-n2c1nc1ccccc1c2=O (configuration not stated),-3.6% (inactive)
6,Nc1nc2n(n1)C(c1ccco1)CC(c1ccc(Cl)c(Cl)c1)N2 (configuration not stated),0.887% (inactive)
7,Cc1cc(C(=O)NNC(=O)c2ccccc2O)c(C)o1,-1.18% (inactive)
8,COC(=O)C1=C(C)NC(=S)NC1c1ccc(OCC(=O)N2CC(C)OC(C)C2)c(OC)c1 (configuration not stated),0.55% (inactive)
9,CCCOc1ccc(Cc2c(O)nc(SC)[nH]c2=O)cc1C,-2.93% (inactive)
10,CCN(C[C@H]1N[C@@](Cc2ccccc2)(C(=O)OC)[C@H]2C(=O)N(Cc3ccccc3)C(=O)[C@@H]12)C(=O)c1ccc(C)cc1,13.6% (inactive)
11,CCOc1ccccc1C1CC(c2ccccc2)Nc2nc(N)nn21 (configuration not stated),2.14% (inactive)
12,O=C(Nc1cn(-c2ccccc2)nc1-c1ccccc1)c1ccccc1,2.47% (inactive)
13,Cc1[nH]n(-c2ccc([N+](=O)[O-])cc2)c(=O)c1C=NCCN1CCN(C(=O)c2ccccc2F)CC1,48.6% (inactive)
14,CC1CCCCC1NCC(=O)Nc1ccccc1C(=O)Nc1ccccc1 (configuration not stated),4.75% (inactive)
15,Cc1cc(C(=O)NC2CCCc3c2cnn3-c2cccc(C)c2C)c(C)o1 (configuration not stated),41.6% (inactive)
16,CC(C)(C)NS(=O)(=O)NC(=O)C1=C(N2CCCC2)COC1=O,-7.92% (inactive)
17,CCOc1cc(N2CCOCC2)c(OCC)cc1NC(=O)COc1cccc(Cl)c1,0.61% (inactive)
18,CCn1c(=O)c([N+](=O)[O-])c(NCc2ccc3c(c2)OCO3)c2ccccc21,1.81% (inactive)
19,COc1ccc(C(=O)COC(=O)C(O)c2ccccc2)c(OC)c1 (configuration not stated),-0.354% (inactive)
20,O=C(/C=C/c1cccc([N+](=O)[O-])c1)N1CCN(Cc2ccccc2)CC1,-1.33% (inactive)
21,Cc1ccc(NC(=O)C2CCC(C(C)(C)C)CC2)cc1S(=O)(=O)N1CCOCC1 (configuration not stated),6.89% (inactive)
22,C=CCC[C@H](Cc1ccc(F)cc1)C(=O)OC[C@@H](Cc1c[nH]c2ccccc12)NC(=O)[C@H](CC=C)CC(=O)N[C@H](CO)Cc1ccccc1,-1.63% (inactive)

row,Compound,protection from apoptosis
1,C/C(=N\NC(=O)c1ccccc1C)c1ccc(N2CCOCC2)cc1,-16.8% (inactive)
2,COc1ccc(/C=N/Nc2nc3ccccc3c(=O)[nH]2)cc1,12% (inactive)
3,COc1ccc(Nc2ccc([N+](=O)[O-])cn2)cn1,-4.41% (inactive)
4,Cc1ccc(CNC(=O)COc2ccc(S(=O)(=O)NC(C)C)cc2)cc1,-8.98% (inactive)
5,CCC(CO)Oc1cc(NCc2ccccc2)c2ncn(C3CCCC3)c2c1 (configuration not stated),-4.59% (inactive)
6,Cc1cc(S(=O)(=O)NC2CCCCC2)ccc1OCC(=O)NCc1cccnc1,6.11% (inactive)
7,O=C(NCCOc1cccnc1)c1ccc(OC2CCN(Cc3ccccn3)CC2)cc1,120% (active)
8,COc1cc(Cl)c(C)cc1NC(=O)CSc1nnc(CN2CCCC2)o1,2.22% (inactive)
9,COc1cc(NC(=O)COC(=O)c2cc(S(=O)(=O)N3CCOCC3)ccc2F)cc(OC)c1,-2.85% (inactive)
10,CCOc1ccc(CN2CCCN(C)CC2)cc1,-3.58% (inactive)
11,CCC(=O)/C(=C(/O)c1ccccc1)c1nc2ccccc2[nH]1,-5.02% (inactive)
12,Cc1cc(CN(C)C(=O)c2cc(COc3ccc(C)c(C)c3)on2)n[nH]1,-0.122% (inactive)
13,CC(C)n1cnc2c(NCc3ccccc3)cc(N[C@@H](CO)Cc3ccccc3)cc21,135% (active)
14,Cc1cc(C(=O)N/N=C/c2ccccn2)c2ccccc2n1,-6.79% (inactive)
15,O=C1C=C(c2cc(C(F)(F)F)cc(C(F)(F)F)c2)C[C@@H](c2ccc3c(c2)OCO3)C1,7.25% (inactive)
16,COC(=O)c1c(NC(=O)COc2ccc(Cl)cc2Cl)sc2c1CC(C)(C)NC2(C)C,114% (active)
17,COc1ccc(Cc2nnc(N/N=C/c3ccccc3O)[nH]c2=O)cc1OC,85.2% (active)
18,COc1cccc(/C=N/Nc2cc(C)nc(-c3ccccc3O)n2)c1O,83.1% (active)
19,C=CC(COCc1ccccc1)N(CC(=O)OC)S(=O)(=O)c1cc(Br)ccc1OC (configuration not stated),1.07% (inactive)
20,Cc1cccc(N=C2NN=C(c3c[nH]c4ccccc34)CS2)c1,22.1% (inactive)
21,COc1cccc(NC(=O)COC(=O)c2ccc3ccccc3n2)c1,-5.49% (inactive)
22,O=C(CCCO)N/N=C/c1cc(Br)ccc1O,2.57% (inactive)

row,Compound,protection from apoptosis
1,CC(=O)c1c(C)oc2ccc(NS(=O)(=O)c3ccccc3)cc12,-0.111% (inactive)
2,CN(c1ccccc1)S(=O)(=O)c1cccc(NC(=O)Cc2ccc(Cl)cc2)c1,14.2% (inactive)
3,CC(C)(C)OC(=O)C[C@@H]1C/C=C\C[C@@H](CC(=O)N[C@H](CO)Cc2ccccc2)C(=O)NC[C@@H](c2ccccc2)OC1=O,6.98% (inactive)
4,CCn1c(/C=C/c2ccc([N+](=O)[O-])o2)nc2ccccc2c1=O,104% (active)
5,O=C(N/N=C/c1ccccn1)c1cccnc1,-0.0642% (inactive)
6,CN(C(=O)c1cccc(NC(=O)Cc2ccc([N+](=O)[O-])cc2)c1)C1CCC1,-5.07% (inactive)
7,O=C(NC(Nc1nc2ccc([N+](=O)[O-])cc2s1)(C(F)(F)F)C(F)(F)F)c1ccccc1,118% (active)
8,Oc1ccc(CN2CCN(c3ncccn3)CC2)cc1,-1.21% (inactive)
9,COc1cc(OC)cc(C(=O)N[C@H](C(=O)NNC(=O)c2ccc(Br)cc2)C(C)C)c1,-4.34% (inactive)
10,COc1ccc(CCNC(=O)CSc2nnc(CNC(=O)c3cccs3)o2)cc1OC,-5.35% (inactive)
11,CC(=O)N1CCCc2cc(S(=O)(=O)N3CCCC(C(=O)N4CCN(c5cccc(Cl)c5)CC4)C3)ccc21 (configuration not stated),89.9% (active)
12,N#Cc1cccc(NC(=O)C2CCCN(C(=O)c3ccc(Cl)cc3)C2)c1 (configuration not stated),0.765% (inactive)
13,COc1cccc(/C=N/Nc2ncc(C(F)(F)F)cc2Cl)c1O,131% (active)
14,Cc1nc(Cl)cc(N/N=C/c2ccccc2)n1,0.482% (inactive)
15,O=C(Nc1nc2c(F)cc(F)cc2s1)C1COc2ccccc2O1 (configuration not stated),8.45% (inactive)
16,O=C(COc1ccc([N+](=O)[O-])cc1Cl)Nc1ccc2[nH]c(=O)[nH]c2c1,-0.613% (inactive)
17,CCCCCCCCn1c2c(c(=N)c3c1CCC3)CCCC2,99.8% (active)
18,COc1ccc(S(=O)(=O)N2CCOCC2)cc1NC(=O)CSc1nnc(NC2CC2)s1,0.467% (inactive)
19,COc1ccc(Cc2nc(-c3ccccn3)no2)cc1OC,4.66% (inactive)
20,CSc1nc(-c2ccccc2)nc(C(Cl)Cl)n1,105% (active)
21,Cn1nccc1C(=O)NC1CCCc2c1cnn2-c1ccccc1F (configuration not stated),111% (active)
